High-throughput results from PubChem BioAssay.
rRNA inh HTS: selective bacterial rRNA inhibition in E. coli. E. coli WT GFP vs humanized-ribosome RFP mutants, fluorescence, 24 h; active compounds read low; DMSO median 0, no signal -100. GFP signal change (wild-type ribosome), % (concentration not given with the values). 350,000 compounds, 1.6% hits. AID 720706;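 active = significant combined selectivity score with lowered wild-type GFP, culture density cut under 30%, mutant RFP and density less affected; inactive = any of these conditions unmet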
PAX8 reporter: lowers PAX8-driven luciferase in RMG-I cells. RMG-I TPO-luciferase reporter, SteadyGlo, 24 h. 360,000 compounds, 1.2% hits. inhibition, % at 12.6 µM. AID 652154;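 active = mean replicate inhibition at least 60% with every replicate also reaching 60%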;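 note: luciferase light reporting Pax8 driven TPO promoter activity; plate controls were median of neutral control wells for no effect and mitoxantrone controls for full effect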
SIRT5 inh: inhibitors of human sirtuin-5 desuccinylase | Q9NXA8 | Purified SirT5, succinyl-peptide AMC, trypsin-coupled fluorescence | inhibition, % at 15 µM | 330,000 compounds, 1.1% hits; in the data active = inhibition above about 15%
Target sequence (Q9NXA8 whole entry, looked up): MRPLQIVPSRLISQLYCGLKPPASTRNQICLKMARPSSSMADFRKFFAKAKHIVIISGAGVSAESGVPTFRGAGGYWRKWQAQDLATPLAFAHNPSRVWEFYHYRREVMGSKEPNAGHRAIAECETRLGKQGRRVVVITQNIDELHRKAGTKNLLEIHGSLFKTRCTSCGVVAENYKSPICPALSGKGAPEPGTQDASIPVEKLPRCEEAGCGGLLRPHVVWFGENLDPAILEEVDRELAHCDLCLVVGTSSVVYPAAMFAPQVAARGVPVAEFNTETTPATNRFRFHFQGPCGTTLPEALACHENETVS
LGR2 antag: inhibitors of bursicon-induced Drosophila LGR2 receptor cAMP signaling; 380,000 compounds, 0.35% hits; inhibition, % at 9.99 µM; HEK293 LGR2, CRE-luciferase, bursicon-stimulated, 4 h; AID 720647;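 active = drop in luminescence signal, shown as inhibition above about 50% in the replicate tests, limit read from the data, passing the limit was not always enough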;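 note: agonist challenge used bursicon conditioned medium at about half maximal strength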
EWS-Fli block: inhibitors of EWS/Fli oncoprotein transcriptional activity. 350,000 compounds, 0.67% hits. A673 NR0B1-luciferase reporter, viability-normalised. inhibition, % at 12.6 µM;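 active = mean inhibition of at least 50% after viability correction, with every replicate also passing that limit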;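 note: firefly luciferase signal divided by Alamar Blue viability fluorescence both relative to DMSO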
PGC1a acetyl inh: lowers PGC1a acetylation signal in U2OS cells. AlphaScreen anti-acetyl-lysine; with virally co-expressed GCN5 acetyltransferase. inhibition, % at 15.6 µM. 350,000 compounds, 0.17% hits. AID 651687;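 active = every replicate shows inhibition of at least 40%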;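 note: 0% = neutral control wells and 100% = positive control wells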
* hit, by the source's call; . = no result shown; ! = not active in a repeat. Compounds with a hit are over-represented: about 3.4% of the library has one in this group of screens.

SMILES	rRNA inh HTS	PAX8 reporter	SIRT5 inh	LGR2 antag	EWS-Fli block	PGC1a acetyl inh
C[C@@H]1CN([C@@H](C)CO)C(=O)c2cc(Br)cnc2O[C@H]1CN(C)CC1CCCC1	9	.	0	-8	-3	-10
Oc1ccc(C[C@H]2CNC(=S)N2CC2CCCN2C[C@H](Cc2ccc(O)cc2)N2C[C@H](Cc3ccc(O)cc3)N(CC3CCCCC3)C2=S)cc1 (some centres undefined)	0	91*	10	9	12	-8
COc1ccc2c3c([nH]c2c1)[C@@H](CO)N(C(=O)Cc1ccccc1)CC31CN(C)C1	4	-11	-3	10	-7	-10
C/C=C(\C)C(=O)Nc1cccc(C2=NOC3(C2)C[C@@H](C(N)=O)N(C(=O)c2cc([N+](=O)[O-])cc([N+](=O)[O-])c2C)C3)c1 (some centres undefined)	-2	13	3	2	6	-8
O=C(C[C@H]1C=C[C@@H](NC(=O)NC2CCCCC2)[C@@H](CO)O1)NCc1ccc(F)cc1	-2	17	1	21	-4	-1
COC(=O)[C@]12CCCCC=C1N(Cc1ccc(Cl)cc1Cl)C(=O)[C@H](CC(=O)N1CCN(C(=O)c3ccco3)CC1)C2	-7	109*	7	13	-8	.
COc1ccccc1C1CC(=O)Nc2cc(C)c(C)cc21 (centres undefined)	-6	53	-1	3	54*	.
COCC#Cc1cnc2c(c1)C(=O)N([C@H](C)CO)C[C@@H](C)[C@@H](CN(C)S(=O)(=O)c1cn(C)cn1)O2	-1	.	-3	-36	-11	-6
CC(=O)N1/C(=C/c2ccc(N(C)C)cc2)C(=O)c2ccccc21	-5	18	3	75*	29	-75
C[C@@H]1CN([C@H](C)CO)S(=O)(=O)c2ccc(-c3ccccc3)cc2O[C@H]1CN(C)C(=O)c1ccccc1F	-11	.	.	16	8	14
COC(=O)[C@@]1(CCS(=O)(=O)c2ccccc2)COC(c2ccc(OCCCO)cc2)=N1	.	10	2	.	80*	22
CC(=O)N1[C@H](C(=O)NCc2ccc(F)cc2)[C@@H](CO)[C@@H]2Cn3c(cccc3=O)[C@@H]21	3	-16	3	3	-4	.
Cc1ccc(NC(=S)Nc2ccc3cn[nH]c3c2)c(C)c1	-26*	-1	-1	-10	-5	3
CSc1nc(N)nc2c1ncn2CC(=O)NCC1CCCO1 (centres undefined)	6	1	31*	6	4	2
CC(Oc1ccc(F)cc1)C(=O)Nc1nc(-c2ccccn2)cs1 (centres undefined)	-57	69*	0	7	27	8
NS(=O)(=O)c1ccc(N/N=C/c2ccc(O)cc2O)c([N+](=O)[O-])c1	10	52	14	-5	12	3
C[C@H](CO)N1C[C@H](C)[C@@H](CN(C)CC2CC2)Oc2ccc(NC(=O)CCCCCC(=O)Nc3ccccc3N)cc2CC1=O	6	15	-1	-8	.	4
O=[N+]([O-])c1ccc(/C=N/N2CCN(Cc3ccccc3)CC2)cc1	-16*	2	1	-23	-25	16
C[C@H](CO)N1C[C@H](C)[C@@H](CN(C)Cc2ccc(C(=O)Nc3ccccc3N)cc2)Oc2ccc(NC(=O)c3ccncc3)cc2C1=O	-4	1	0	4	1	-7
COCCOC(=O)N1C(=O)[C@@]2(c3cc(C#Cc4ccc(OC)cc4)ccc31)[C@H](c1ccc(O)cc1)N1[C@H](c3ccccc3)[C@H](c3ccccc3)OC(=O)[C@H]1[C@@H]2C(=O)N1CCCCCCC1	.	5	.	.	-19	.
COC(=O)[C@@H]1[C@@H](CO)[C@@H]2Cn3c(ccc(C4=CCCCC4)c3=O)[C@@H]2N1CC1CCCCC1	-12	-3	4	0	1	.
CC(C)(C)c1nnc(NC(=O)CCS(=O)(=O)c2ccccc2)s1	4	97*	1	5	-8	-10
COC(=O)CCN(Cc1ccccc1)S(=O)(=O)c1ccccc1Br	-9	-14	-12	-12	8	-2
COc1ccc(OCc2cccc(C(=O)NN)c2)cc1	.	46	.	32	.	.
O=C(CN1C2CCCC1CC(NC(=O)c1ccccc1)C2)Nc1ccccc1C(F)(F)F (centres undefined)	-41*	20	-2	3	19	4
SMILES	rRNA inh HTS	PAX8 reporter	SIRT5 inh	LGR2 antag	EWS-Fli block	PGC1a acetyl inh
Cc1ccccc1-c1ccc2c(c1)O[C@@H](CN(C)C(=O)Nc1ccc(C(F)(F)F)cc1)[C@@H](C)CN([C@H](C)CO)S2(=O)=O	3	-28	5	8	9	-12
CCCC(=O)NC(=S)Nc1cccc(NC(=O)c2ccccc2)c1	12	19	0	7	7	-2
Cn1nnnc1Sc1ncnc2scc(-c3cccc(C(F)(F)F)c3)c12	5	101*	.	88*	12	-32
C[C@@H]1CN([C@H](C)CO)C(=O)c2c(c3ccccc3n2C)-c2ccccc2CO[C@H]1CN(C)S(=O)(=O)c1ccc(C(F)(F)F)cc1	1	83*	25*	29	16	-6
CO[C@@H]1CN(C)C(=O)c2ccc(NC(=O)Nc3ccccc3)cc2OC[C@@H](C)NC[C@@H]1C	4	.	-3	12	.	.
CO[C@H]1CN(C)C(=O)c2ccc(NC(=O)c3ccccc3F)cc2OC[C@@H](C)N(C(C)=O)C[C@@H]1C	-3	-5	0	6	-6	-1
C[C@@H]1CCCCO[C@@H](CN(C)Cc2ccc(C(F)(F)F)cc2)[C@H](C)CN([C@@H](C)CO)C(=O)c2cc(NS(=O)(=O)c3ccccc3)ccc2O1	2	111*	21*	20	66*	5
COc1ccc(/C(O)=C2/C(=O)C(=O)N(CCCN3CCOCC3)C2c2ccc(OC)cc2)cc1 (centres undefined)	4	5	81*	.	13	9
COc1ccc(C(=O)Nc2ccc3c(c2)OC[C@@H](C)N(C(=O)C2CC2)C[C@@H](C)[C@H](OC)CN(C)C3=O)cc1	-1	.	.	7	-4	-14
CC(=O)Nc1ccc(S(=O)(=O)N(Cc2ccco2)Cc2cc3ccccc3[nH]c2=O)cc1	-17	25	-1	11	-1	2
Cc1ccccc1-c1ccc(C2[C@@H]3CN(C(=O)Nc4cccc(F)c4)C[C@H]2N3)cc1 (some centres undefined)	-63	85*!	10	11	-4	-41
Cc1ccc(S(=O)(=O)Nc2ccc3c(c2)C(=O)N([C@H](C)CO)C[C@@H](C)[C@@H](CN(C)CC2CCCCC2)OCCCC[C@@H](C)O3)cc1	-6	88*	8	2	30	-3
C[C@H]1CN([C@@H](C)CO)S(=O)(=O)c2ccc(C#CC(C)(C)O)cc2O[C@@H]1CN(C)Cc1ccccc1	-16	.	3	6	16	0
CN(Cc1ccccc1)C(=O)c1ccc(NC(=O)Cc2cccc(NC(=O)C3CCN(C(=O)C4CCCCC4)CC3)c2)cc1	5	-3	16*	-16	5	-5
O=C(COC(=O)/C=C/c1ccc(Cl)cc1)NC1CC1	3	3	21*	-2	-1	3
O=S(=O)(c1ccc(F)cc1)N1CCCCN2[C@@H](CO)[C@H](c3ccc(-c4ccccc4F)cc3)[C@@H]2C1	.	10	22*	.	9	-15
O=C(CSc1nnc(COc2ccccc2)o1)N1CCOCC1	-2	4	23*	-5	-14	.
CCCC#Cc1ccc2c(c1)O[C@H](CN(C)C(=O)c1ccccc1F)[C@@H](C)CN([C@@H](C)CO)S2(=O)=O	-11	.	19*	18	10	-6
C[C@@H]1CN([C@@H](C)CO)C(=O)c2cc(C#Cc3ccccc3F)cnc2O[C@H]1CN(C)C(=O)c1ccc2c(c1)OCO2	2	.	8	-8	5	-23
